# Measurements: PubChem BioAssay (EPA / NIEHS)
# Where “and” joins values, the source holds several entries; their conditions need not be identical. Identical values can stand only once. Records with an inconclusive call do not appear. More than one record can exist for a structure, and the calls need not agree. Calls of active or inactive are those of the source. How the source made its calls: active means hit-call score of the fitted dose curve at least 0.9, where 1 is the maximum; inconclusive means response in the unintended direction; inactive means score below 0.9.
# Target: zebrafish Estrogen Receptor (ER1), esr1 (gene 259252) (UniProt P57717)
# Sequence (P57717 whole entry, looked up): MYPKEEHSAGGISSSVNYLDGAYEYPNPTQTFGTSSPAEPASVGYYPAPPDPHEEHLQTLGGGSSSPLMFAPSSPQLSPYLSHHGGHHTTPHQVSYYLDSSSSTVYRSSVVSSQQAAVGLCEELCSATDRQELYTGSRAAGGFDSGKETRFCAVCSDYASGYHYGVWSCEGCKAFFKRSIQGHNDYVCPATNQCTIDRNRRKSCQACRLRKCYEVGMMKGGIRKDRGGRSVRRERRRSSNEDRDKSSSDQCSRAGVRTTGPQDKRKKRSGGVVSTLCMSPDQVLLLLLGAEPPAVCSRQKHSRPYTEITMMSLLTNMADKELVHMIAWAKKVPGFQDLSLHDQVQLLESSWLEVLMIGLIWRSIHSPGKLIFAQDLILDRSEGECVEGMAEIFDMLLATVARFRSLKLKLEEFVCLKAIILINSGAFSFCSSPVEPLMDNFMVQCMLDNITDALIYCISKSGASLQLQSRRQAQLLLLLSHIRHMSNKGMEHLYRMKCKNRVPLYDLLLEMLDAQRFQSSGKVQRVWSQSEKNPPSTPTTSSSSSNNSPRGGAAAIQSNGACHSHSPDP
# Experiment: ATG_zfER1_XSP2: Attagene TRANS-FACTORIAL Multi-Species (XSP2) HepG2 Assay for zebrafish Estrogen Receptor (ER1) (AID 2283816)
# Procedure: ATG_XSP2_multi-species_TRANS is a cell-based, multiplexed assay created by modifying the existing Attagene TRANS-FACTORIAL system to include a panel of nuclear receptors from some or all the following species: human (Homo sapiens), mouse (Mus musculus), frog (Xenopus laevis), zebrafish (Danio rerio), chicken (Gallus gallus), and turtle (Chrysemys picta). The ECOTOX-FACTORIAL format uses HepG2, a human liver cell line, with measurements taken at 24 hours after chemical dosing in a 24-well plate. Xsp2 included 3 nM 6-alpha-fluorotestosterone and 1.5 nM norgestrel to stimulate the androgen receptor.ATG_zfER1_XSP2 is one of 29 assay components measured or calculated from the ATG_XSP2_multi-species_TRANS assay. It is designed to make measurements of mRNA induction, a form of inducible reporter, as detected with fluorescence intensity signals by Reverse transcription polymerase chain reaction (RT-PCR) and Capillary electrophoresis technology.The assay endpoint ATG_zfER1_XSP2 was analyzed in the positive analysis fitting direction relative to DMSO as the negative control and baseline of activity. Using a type of inducible reporter, measures of mRNA for gain-of-signal activity can be used to understand the reporter gene at the transcription factor-level as they relate to the gene ER. Furthermore, this assay endpoint can be referred to as a primary readout, because this assay has produced multiple assay endpoints where this one serves a reporter gene function. To generalize the intended target to other relatable targets, this assay endpoint is annotated to the nuclear receptor intended target family, where the subfamily is steroidal.
# Human liver HepG2 cells are transiently transfected with multiple reporter transcription units (MRTUs) in 6-well plates using FuGene 6 reagent (Roche; 3 ml FuGene/1 mg DNA). The MRTU constructs are regulated by a cis-regulating element (promoter). […] A major difference between the CIS and TRANS system is that in CIS activities of endogenous TFs are measured, whereas the TRANS assay evaluates changes in activities of exogenous, chimeric NR-Gal4 proteins. […] At the end of 24 hour incubation, total RNA was isolated using TriZol reagent (Invitrogen). The isolated RNA is then reverse-transcribed using oligo(dT) primer and Mo-MLV reverse transcriptase (Invitrogen) with DNAse I (Ambion) treatment for 30 min. The one-tenth of the produced cDNA was amplified by PCR using Taq DNA polymerase (Invitrogen) and two reporter sequence-specific primers. The PCR products were fluorescently labeled by primer extension with 6-arboxyfluorescein (6-FAM) 5'-labeled reporter sequence-specific primer (2 min at 95 C, 20 s at 68 C and 10 min at 72 C) and these products were digested with 5U of HpaI (New England Biolabs) for 2h at 37 C. The fragments were purified using Qiaquick PCR columns (Qiagen), analyzed on an ABI 3130xL genetic analyzer (Applied Biosystems) with peak positions identified by using a set of X-rhodamine (ROX)-labeled MapMarker1000 molecular weight standards (BioVentures). The raw capillary electrophoresis data was processed using Attagraph software (Attagene).
SMILES,AC50,outcome
C[C@]12CCC(=O)C=C1CC[C@@H]1[C@@H]2CC[C@@]2(C)[C@H]1CC[C@]2(C)O,51.6 nM (active),–
CC(c1ccc(O)cc1)(c1ccc(O)cc1)c1ccc(O)cc1,–,inactive
Oc1ccc(C(c2ccc(O)cc2)(C(F)(F)F)C(F)(F)F)cc1,336 nM (active),inactive
CCC(=O)O[C@H]1CC[C@H]2[C@@H]3CCC4=CC(=O)CC[C@]4(C)[C@H]3CC[C@]12C,–,inactive
Cc1cc(-c2ccc(N)c(C)c2)ccc1N,65.7 µM (active) and 100 µM (active) and 81.1 µM (active),–
Clc1ccc(C(c2ccccc2Cl)C(Cl)(Cl)Cl)cc1 (centres undefined),–,inactive
C[C@]12CCC(=O)C=C1CC[C@@H]1[C@@H]2CC[C@]2(C)C(=O)CC[C@@H]12,3130 nM (active),inactive
CC(C)(c1ccccc1)c1ccc(O)cc1,6400 nM (active),–
c1cc2ccc3cccc4ccc(c1)c2c34,–,inactive
CCOC(=O)C(O)(c1ccc(Cl)cc1)c1ccc(Cl)cc1,–,inactive
CC(C)(O)C(=O)Nc1ccc([N+](=O)[O-])c(C(F)(F)F)c1,–,inactive
ClC(Cl)=C(c1ccc(Cl)cc1)c1ccc(Cl)cc1,–,inactive
